Records with an inconclusive call do not appear. Where a call stands in place of a potency, no number is given. Activity calls are given as the source filed them. Unless noted, calls come from the whole dose curve; as a rule, active = well fitted curve in the direction sought with a large enough effect; inconclusive = small, poorly fitted or top-dose-only effect, or another doubt; inactive = no such curve, though single readings can be large; an effect the other way counts as inactive or inconclusive.
Assays:
[1] = system: Zika virus NS2B-NS3 protease (unlinked complex); experiment: Primary screen GU Rhodamine qHTS for Zika virus inhibitors: Unlinked NS2B-NS3 protease assay (AID 1347159); note: nearly all actives have a fitted effect of over 60% in size
Method in brief: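 Compounds, tested up to 114 microM, were incubated for 15 minutes with 25 nM unlinked NS2B-NS3 protease at pH 8.0. Cleavage of 1.5 microM Rhodamine110 substrate was then followed by fluorescence for 15 minutes.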

[2] = system: Zika virus NS2B-NS3 protease (linked construct); experiment: Primary screen NINDS Rhodamine qHTS for Zika virus inhibitors (AID 1347160); note: nearly all actives have a fitted effect of over 55% in size
Method in brief: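 Percent inhibition, normalized to uninhibited and enzyme-free controls, is fitted to a 4-parameter Hill equation. Fluorescence change comes from a 15-min cleavage of 1.5 microM bis-peptide Rhodamine110 substrate by 25 nM linked NS2B-NS3 at room temperature.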

[3] = target: Calcium and integrin-binding protein 1 (Homo sapiens) (UniProt Q99828); experiment: Primary qHTS for Identification of Calcium Integrin Binding Protein 1 (CIB1) Competitor (AID 1508620);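 note: GST tagged CIB1 binding a fluorescein labelled alphaIIb integrin peptide tracer; top concentration of the series differs between compounds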
Sequence of Calcium and integrin-binding protein 1 (Homo sapiens) (Q99828 whole entry, looked up): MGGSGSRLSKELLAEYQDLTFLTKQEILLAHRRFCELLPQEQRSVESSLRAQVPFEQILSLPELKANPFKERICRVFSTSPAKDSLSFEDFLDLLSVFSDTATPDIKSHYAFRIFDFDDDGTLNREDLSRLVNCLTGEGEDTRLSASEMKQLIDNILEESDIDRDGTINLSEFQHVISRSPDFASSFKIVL
Method in brief: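 CIB1-GST (1 uM final) and compound incubated 15 min at room temperature before adding FITC-alphaIIb peptide tracer (100 nM final). Competition for binding read by fluorescence polarization (ex 480, em 540) after another 15 min at room temperature.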

[4] = target: Cytochrome P450 2D6 (Homo sapiens) (UniProt P10635); experiment: Cytochrome P450 family 2 subfamily D member 6 (CYP2D6) small molecule antagonists: luciferase biochemical (cell-free) qHTS assay (AID 1645840; active = well fitted curve in the direction sought with a large enough effect in the repeat runs; an effect the other way counts as inactive or inconclusive; note: potency is the fitted concentration of half-maximal effect; nearly all actives have a fitted effect of over 55% in size)
Sequence of Cytochrome P450 2D6 (Homo sapiens) (P10635 whole entry, looked up): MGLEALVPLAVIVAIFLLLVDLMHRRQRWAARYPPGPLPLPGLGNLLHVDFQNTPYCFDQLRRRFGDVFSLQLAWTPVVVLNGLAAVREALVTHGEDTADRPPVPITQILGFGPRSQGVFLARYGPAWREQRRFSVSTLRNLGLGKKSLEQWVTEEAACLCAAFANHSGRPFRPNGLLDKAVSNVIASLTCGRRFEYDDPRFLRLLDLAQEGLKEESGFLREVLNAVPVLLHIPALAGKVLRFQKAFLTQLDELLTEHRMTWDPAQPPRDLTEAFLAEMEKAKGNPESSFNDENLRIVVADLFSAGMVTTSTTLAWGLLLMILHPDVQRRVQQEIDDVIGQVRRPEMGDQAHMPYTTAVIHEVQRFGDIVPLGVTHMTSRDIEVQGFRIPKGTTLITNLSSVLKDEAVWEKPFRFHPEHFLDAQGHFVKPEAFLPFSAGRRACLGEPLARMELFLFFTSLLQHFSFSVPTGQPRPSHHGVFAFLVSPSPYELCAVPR
Method in brief: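 P450-Glo luminescent screen: recombinant CYP2D6 enzyme–proluciferin substrate mix preincubated with compound 10 min at room temperature, then NADPH regeneration added for 1 h at room temperature. Detection reagent added for 20 min; luciferin light read as relative luminescence units.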

[5] = target: Glutathione peroxidase 1 (Homo sapiens) (UniProt P07203); experiment: Primary qHTS Assay for Inhibitors of Recombinant Selenoprotein Glutathione Peroxidase 1 (GPX1) (AID 1845191); note: nearly all actives have a fitted effect of over 65% in size
Sequence of Glutathione peroxidase 1 (Homo sapiens) (P07203 whole entry, looked up): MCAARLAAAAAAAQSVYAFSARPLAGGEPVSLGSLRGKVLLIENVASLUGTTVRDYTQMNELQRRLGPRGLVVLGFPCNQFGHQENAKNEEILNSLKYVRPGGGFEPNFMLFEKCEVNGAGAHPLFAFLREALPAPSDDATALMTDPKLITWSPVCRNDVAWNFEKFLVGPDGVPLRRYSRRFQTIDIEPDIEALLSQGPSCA
Method in brief: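 10 nM GPX1 + cpd, 30 min RT; start w/ 1 mM GSH, 0.5 mM cumene hydroperoxide, 0.5 mM NADPH, 100 nM GR, 0.01% BSA; buffer 50 mM Tris-HCl pH 7.5, 2 mM EDTA, 150 mM NaCl; Fl 340/450, 0 & 15 min.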

[6] = target: Phospholipid hydroperoxide glutathione peroxidase GPX4 (Homo sapiens) (UniProt P36969); experiment: Primary qHTS Assay for Inhibitors of Recombinant Selenoprotein Glutathione Peroxidase 4 (GPX4) (AID 1845192); note: nearly all actives have a fitted effect of over 65% in size
Sequence of Phospholipid hydroperoxide glutathione peroxidase GPX4 (Homo sapiens) (P36969 whole entry, looked up): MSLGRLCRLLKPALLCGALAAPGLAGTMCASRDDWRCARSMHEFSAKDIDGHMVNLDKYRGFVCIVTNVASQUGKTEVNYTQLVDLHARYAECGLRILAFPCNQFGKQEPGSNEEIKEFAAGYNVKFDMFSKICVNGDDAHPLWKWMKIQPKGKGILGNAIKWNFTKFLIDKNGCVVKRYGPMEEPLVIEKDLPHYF
Method in brief: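 NADPH consumption, followed by fluorescence at 340/450 nm between 0 and 15 min, reports GPX4 activity via coupled glutathione reductase (100 nM). Enzyme 200 nM was pre-exposed to compound 30 min; 0.5 mM cumene hydroperoxide and 1 mM GSH served as substrates.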

[7] = target: Luciferin 4-monooxygenase (Photinus pyralis) (UniProt P08659); experiment: Primary firefly luciferase (FLuc) qHTS assay for identification of artifact compounds. (AID 1845220); conditions: outcome: dose series up to 54.1 µM unless noted; note: nearly all actives have a fitted effect of over 60% in size
Method in brief: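 Cell-free, 1536-well qHTS. Buffer pH 7.6 with 0.01% Tween-20 and 0.05% BSA; 10 uM D-luciferin, 10 uM ATP; 10 nM P. pyralis luciferase; luminescence after 5 min.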

[8] = Primary fluorescence-based thiol-reactive (MSTI) qHTS assay for identification of artifact compounds. (AID 1845221);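 note: thiol-reactive compounds lower the probe fluorescence signal; nearly all actives have a fitted effect of over 65% in size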
Method in brief: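 In PBS pH 7.4 with 2% DMSO, each compound met 4 uM MSTI for one hour at ambient temperature, shielded from light, before fluorescence detection.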

[9] = system: Nanoluciferase (engineered Oplophorus gracilirostris luciferase); experiment: Primary Nanoluciferase (NLuc) qHTS assay for identification of artifact compounds. (AID 1845222)
Method in brief: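 Compounds are pinned into diluted (1:55) conditioned medium of NLuc-expressing S16 cells and held 15 min at room temperature protected from light. Nano-Glo substrate follows, and luminescence is read 5 min later.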

[10] = Primary redox qHTS assay for identification of artifact compounds. (AID 1845223)
Method in brief: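 Amplex Red (25 uM) and HRP (250 mU/mL) in HBSS, with compounds for 15 min, then 250 uM DTT for 30 min, room temperature, dark. Fluorescence 525/598 nm read; normalized to DMSO and 10 uM DA3003; Hill fit.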

C33A = experiment: Primary qHTS to identify gynecologic anti-cancer compounds using libraries of approved drugs and bioactive compounds (AID 1345084); conditions: Gynecologic cancer cell panel viability, ATPlite luminescence, 48 h; series mostly up to 57.5 µM; note: nearly all actives have a fitted effect of over 55% in size
Method in brief: (§1)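 Five-concentration response, 48 h; readout is ATP-driven luciferase luminescence.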

CAOV3 = experiment: as above; conditions: Gynecologic cancer cell panel viability, ATPlite luminescence, 48 h; series mostly up to 57.5 µM
Method in brief: as §1

CASKI = experiment: as above; conditions: Gynecologic cancer cell panel viability, ATPlite luminescence, 48 h; series mostly up to 57.5 µM
Method in brief: as §1

Es-2 = experiment: as above; conditions: Gynecologic cancer cell panel viability, ATPlite luminescence, 48 h; series mostly up to 57.5 µM
Method in brief: as §1

Hek293T = experiment: as above; conditions: Gynecologic cancer cell panel viability, ATPlite luminescence, 48 h, control line for the selectivity index; series mostly up to 57.5 µM
Method in brief: as §1

JEG-3 = experiment: as above; conditions: Gynecologic cancer cell panel viability, ATPlite luminescence, 48 h; series mostly up to 57.5 µM
Method in brief: as §1

OV90 = experiment: as above; conditions: Gynecologic cancer cell panel viability, ATPlite luminescence, 48 h; series mostly up to 57.5 µM
Method in brief: as §1

PA-1 = experiment: as above; conditions: Gynecologic cancer cell panel viability, ATPlite luminescence, 48 h; series mostly up to 57.5 µM
Method in brief: as §1

SKOV3 = experiment: as above; conditions: Gynecologic cancer cell panel viability, ATPlite luminescence, 48 h; series mostly up to 57.5 µM
Method in brief: as §1

Tov-21-G = experiment: as above; conditions: Gynecologic cancer cell panel viability, ATPlite luminescence, 48 h; series mostly up to 57.5 µM
Method in brief: as §1

Tov112D = experiment: as above; conditions: Gynecologic cancer cell panel viability, ATPlite luminescence, 48 h; series mostly up to 57.5 µM
Method in brief: as §1

[11] = Primary qHTS to identify inhibitors of SARS-CoV-2 cell entry (AID 1645846; calls by dose curve; note: nearly all actives have a fitted effect of over 45% in size); conditions: activity change, negative = inhibition: at 57.1 µM (top of the series) unless noted
Method in brief: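 Inhibition of spike-mediated entry was scored in human ACE2-transfected Expi293F cells. Particles were MLV-pseudotyped with Wuhan-Hu-1 S carrying a 19-aa C-terminal deletion; signal was luciferase after two days, scaled between spike PP and fusion-protein-free PP.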

CRL-7250 = normal cell line; experiment: qHTS assay to identify novel small-molecules to repurpose for Merkel cell carcinoma treatment (AID 1296009); conditions: MCC and control cell lines, CellTiter-Glo viability, 72 h; series mostly up to 92 µM; note: nearly all actives have a fitted effect of over 60% in size
Method in brief: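 72 hr, 37 degree celsius; NPC 8-pt / MIPE 11-pt dose response; compound pinned in DMSO; CellTiter-Glo, 10 min RT, luminescence; normalized to no-cell and DMSO controls.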

[12] = target: Nuclear receptor subfamily 1 group I member 3 (Homo sapiens) (UniProt Q14994); experiment: Primary qHTS for antagonist of constitutive androstane receptor (CAR) against the NCATS DSHEA and TCM libraries (AID 1794836);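 note: HepG2 cells stably expressing hCAR with CYP2B6 luciferase reporter stimulated by CITCO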
Sequence of Nuclear receptor subfamily 1 group I member 3 (Homo sapiens) (Q14994 whole entry, looked up): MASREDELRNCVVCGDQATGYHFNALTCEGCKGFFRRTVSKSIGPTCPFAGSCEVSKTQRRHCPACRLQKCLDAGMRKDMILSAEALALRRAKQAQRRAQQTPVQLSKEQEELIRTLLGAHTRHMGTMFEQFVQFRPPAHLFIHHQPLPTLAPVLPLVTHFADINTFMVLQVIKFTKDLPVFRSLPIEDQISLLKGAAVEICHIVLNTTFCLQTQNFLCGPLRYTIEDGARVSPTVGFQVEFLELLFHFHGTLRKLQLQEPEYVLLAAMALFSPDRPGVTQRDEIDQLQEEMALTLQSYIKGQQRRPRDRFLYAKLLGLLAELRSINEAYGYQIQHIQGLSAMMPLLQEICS
Method in brief: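 Antagonist mode: CAR reporter luminescence (ONE-Glo) in HepG2-CYP2B6-hCAR cells stimulated with 48 uM CITCO (final) over 24 h at 37 C, compounds titrated; viability read first by CellTiter-Fluor fluorescence.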

[13] = KB-8-5-11 P-gp reporter qHTS against the NCATS DSHEA and TCM libraries (AID 1919977)
Method in brief: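 KB-8-5-11, 500 cells/well, DMEM/10% FBS without colchicine; 4 h attach; cpd titrations, 72 h, 37C/5% CO2; CellTiter-Glo, 30 min RT, luminescence.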

[14] = Primary qHTS for inhibitors of nuclear receptor binding SET domain protein 2 (NSD2) in an isogenic RCH-ACV NSD2 p.E1099K mutant (9B) (AID 1645876); note: potency is the fitted concentration of half-maximal effect; nearly all actives have a fitted effect of over 70% in size
[15] = Primary qHTS for inhibitors of nuclear receptor binding SET domain protein 2 (NSD2) in an RCH-ACV wild type WT cells (2C) (AID 1645877); note: potency is the fitted concentration of half-maximal effect; nearly all actives have a fitted effect of over 70% in size
[16] = Cytotoxicity counterscreen for inhibitors of SARS-CoV-2 cell entry (AID 1645845; calls by dose curve; note: nearly all actives have a fitted effect of over 50% in size)
Method in brief: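 48 h compound treatment (after 1 h preincubation), HEK293-ACE2 cells, 37 C/5% CO2; ATP luminescence endpoint; normalized to cell wells and media blanks.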

[17] = target: Cytochrome P450 2C9 (Homo sapiens) (UniProt P11712); experiment: Cytochrome P450 family 2 subfamily C member 9 (CYP2C9) small molecule antagonists: luciferase biochemical (cell-free) qHTS assay (AID 1645842; active = well fitted curve in the direction sought with a large enough effect in the repeat runs; an effect the other way counts as inactive or inconclusive)
Sequence of Cytochrome P450 2C9 (Homo sapiens) (P11712 whole entry, looked up): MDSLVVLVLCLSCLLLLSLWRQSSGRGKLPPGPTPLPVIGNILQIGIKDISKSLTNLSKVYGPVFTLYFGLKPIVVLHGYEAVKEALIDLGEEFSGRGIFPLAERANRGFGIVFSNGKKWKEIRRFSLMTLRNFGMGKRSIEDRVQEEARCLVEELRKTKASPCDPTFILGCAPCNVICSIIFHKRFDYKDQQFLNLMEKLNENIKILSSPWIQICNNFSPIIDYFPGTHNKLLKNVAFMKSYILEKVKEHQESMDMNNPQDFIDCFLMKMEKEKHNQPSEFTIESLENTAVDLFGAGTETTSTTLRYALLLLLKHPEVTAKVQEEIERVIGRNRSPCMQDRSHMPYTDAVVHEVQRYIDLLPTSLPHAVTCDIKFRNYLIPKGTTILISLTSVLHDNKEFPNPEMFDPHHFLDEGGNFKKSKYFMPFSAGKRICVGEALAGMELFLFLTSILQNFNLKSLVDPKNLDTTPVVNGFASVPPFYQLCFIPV
Method in brief: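 Luminescence, after 20 min with luciferin detection reagent, reflected CYP2C9 turnover during a 1 h NADPH-driven reaction at 37C. Enzyme-substrate mix contained 0.4% bovine serum albumin and was preincubated with compound 10 min at room temperature.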

HeLa = experiment: Primary qHTS to identify gynecologic anti-cancer compounds using libraries of approved drugs and bioactive compounds (AID 1345084); conditions: Gynecologic cancer cell panel viability, ATPlite luminescence, 48 h; series mostly up to 57.5 µM; note: nearly all actives have a fitted effect of over 55% in size
Method in brief: as §1

FC(F)(F)c1ccc(N2CCNCC2)nc1Cl
Potency [1]: inactive | Potency [2]: inactive | Potency [3]: inactive | Potency [4]: 15.1 µM (active) | Potency [5]: inactive | Potency [6]: inactive | outcome [7]: inactive | Potency [8]: inactive | Potency [9]: inactive | Potency [10]: inactive | Potency (C33A): inactive | Potency (CAOV3): inactive | Potency (CASKI): inactive | Potency (Es-2): inactive | Potency (Hek293T): inactive | Potency (JEG-3): inactive | Potency (OV90): inactive | Potency (PA-1): inactive | Potency (SKOV3): inactive | Potency (Tov-21-G): inactive | Potency (Tov112D): inactive

Cc1c(F)cc(C(=O)NC2CC2)cc1-c1ccc(C(=O)NCC(C)(C)C)cn1
activity change, negative = inhibition [11]: -35.5% | Potency (CRL-7250): inactive

CC(=O)C1=C(O)C=C2Oc3c(C(C)=O)c(O)c(C)c(O)c3[C@]2(C)C1=O
Potency [12]: inactive | outcome [13]: inactive | Potency (CRL-7250): inactive

CC[C@@H](C)[C@H]1C(=O)O[C@H](C(C)C)C(=O)N(C)[C@@H]([C@@H](C)CC)C(=O)O[C@H](C(C)C)C(=O)N(C)[C@@H]([C@H](C)CC)C(=O)O[C@H](C(C)C)C(=O)N1C
Potency [3]: inactive | Potency [14]: 4.3 µM (active) | Potency [15]: 1.71 µM (active) | Potency [5]: inactive | Potency [6]: inactive | outcome [7]: inactive [at 25.7 µM] | Potency [8]: inactive | Potency [9]: inactive | Potency [10]: inactive | Potency (JEG-3): inactive

CC(=O)O[C@@H]1C[C@@H](C)[C@](O)(CCC2=CC(=O)OC2)[C@@]2(C)CCCC(C)(C)C12 (stereo partly drawn)
Potency [12]: inactive | outcome [13]: inactive | Potency (CRL-7250): inactive

c1cc(-c2cnn3cc(-c4ccc(N5CCNCC5)cc4)cnc23)c2cccnc2c1
Potency [16]: inactive | Potency [11]: inactive | Potency (CRL-7250): inactive

O=C(NCCN1CCC2(CC1)C(=O)NCN2c1cccc(F)c1)c1ccc2ccccc2c1
Potency [1]: inactive | Potency [2]: inactive | Potency [3]: inactive | Potency [4]: 2.68 µM (active) | Potency [17]: 12 µM (active) | Potency [14]: 9.16 µM (active) | Potency [15]: 9.16 µM (active) | Potency [5]: inactive | Potency [6]: inactive | outcome [7]: inactive | Potency [8]: inactive | Potency [9]: inactive | Potency [10]: inactive | Potency (C33A): inactive | Potency (CAOV3): inactive | Potency (CASKI): inactive | Potency (Es-2): inactive | Potency (HeLa): inactive | Potency (Hek293T): inactive | Potency (JEG-3): inactive | Potency (OV90): inactive | Potency (PA-1): inactive | Potency (Tov-21-G): inactive | Potency (Tov112D): inactive

COc1ccc2cc(OCC3(C(=O)O)CN(C(=O)c4ccc(F)cc4)C3)ccc2c1
Potency [16]: inactive | activity change, negative = inhibition [11]: -2.33% | Potency (CRL-7250): inactive

COCCCc1sc(-c2ccccc2)nc1C(=O)Nc1ccccc1-c1nc2cc(CN3CCCC3)cnc2s1
Potency [16]: inactive | Potency [11]: inactive | Potency (CRL-7250): inactive

O=C1C(c2c(O)[nH]c3ccccc23)=Nc2ccccc21
Potency [16]: inactive | Potency [11]: inactive | Potency (CRL-7250): inactive

COCCOc1ccc(N2CCN(CCn3ncc4c3nc(N)n3nc(-c5ccco5)nc43)CC2)cc1
Potency [16]: inactive | activity change, negative = inhibition [11]: -15.3% | Potency (CRL-7250): inactive
